Results published in PubChem BioAssay (NCI).
Several values for one entry are separate records, joined by “and”; a condition that tells them apart may be missing. Equal entries are not always repeated. Compounds without any hit were thinned out: in the full panel of roughly 83,000, 20% have a hit.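 The endpoint reported here, percent growth, reads 100 for growth as untreated, 0 for no net growth and -100 for all cells dead.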 Activity calls are given as the source filed them. Rule for the calls: active = growth percent below 10; inactive = the rest.

Legend:
Experiment in all cases: NCI-60 one-dose screen, 48 h (100 = growth as untreated, 0 = no growth, -100 = all killed)
NCI-H23 lung = system: NCI-H23 lung
NCI-H226 lung = system: NCI-H226 lung
NCI-H322M lung = system: NCI-H322M lung
HOP-62 NSCLC = system: HOP-62 NSCLC
NCI-H460 lung = system: NCI-H460 lung
NCI-H522 lung = system: NCI-H522 lung
A549/ATCC NSCLC = system: A549/ATCC NSCLC
786-0 renal = system: 786-0 renal
COLO 205 colon = system: COLO 205 colon
HOP-92 NSCLC = system: HOP-92 NSCLC

Measured: growth

CC[C@@]1(O)C(=O)OCc2c1cc1n(c2=O)Cc2cc3c(CN(C)C)c(O)ccc3nc2-1
active: NCI-H23 lung; 10 µM -15.6% and 1.45% | NCI-H226 lung; 10 µM -48.3% and -34.1% | NCI-H322M lung; 10 µM 3.52% and -20.1% | HOP-62 NSCLC; 10 µM -7.57% and -9.48% | NCI-H460 lung; 10 µM 2.05% and -6.71% | NCI-H522 lung; 10 µM -57% | A549/ATCC NSCLC; 10 µM -30.7% and 4.5% | 786-0 renal; 10 µM 5.59% and -13.2% | COLO 205 colon; 10 µM 9.58%

CC/C(=C(\c1ccccc1)c1ccc(OCCN(C)C)cc1)c1ccccc1
inactive: NCI-H23 lung; 10 µM 60.3% | NCI-H226 lung; 10 µM 92.5% | NCI-H226 lung; 12.5 µM 51.3% | NCI-H322M lung; 10 µM 76% | NCI-H322M lung; 12.5 µM 11.7% | HOP-62 NSCLC; 10 µM 43.1% | NCI-H522 lung; 10 µM 46.6% | A549/ATCC NSCLC; 10 µM 49.8%
active: NCI-H23 lung; 12.5 µM -47.7% | HOP-62 NSCLC; 12.5 µM -91.2% | NCI-H460 lung; 10 µM 2.39% | NCI-H460 lung; 12.5 µM -66.8% | HOP-92 NSCLC; 12.5 µM 9.65% | NCI-H522 lung; 12.5 µM -46.4% | A549/ATCC NSCLC; 12.5 µM -44.9% | 786-0 renal; 10 µM -41% | 786-0 renal; 12.5 µM -95.2% | COLO 205 colon; 10 µM -89% | COLO 205 colon; 12.5 µM -71.9%

CN(Cc1cnc2nc(N)nc(N)c2n1)c1ccc(C(=O)N[C@@H](CCC(=O)O)C(=O)O)cc1
inactive: NCI-H23 lung; 2.5 µM 20.9% | NCI-H23 lung; 10 µM 31.7% | NCI-H226 lung; 2.5 µM 39.6% | NCI-H226 lung; 10 µM 35.1% | NCI-H322M lung; 2.5 µM 53.6% | NCI-H322M lung; 10 µM 52.6% | HOP-62 NSCLC; 2.5 µM 30.6% | HOP-62 NSCLC; 10 µM 32.1% | NCI-H460 lung; 2.5 µM 23.5% | NCI-H460 lung; 10 µM 20.7% | HOP-92 NSCLC; 2.5 µM 32.6% | HOP-92 NSCLC; 10 µM 25.1% | NCI-H522 lung; 2.5 µM 47% | NCI-H522 lung; 10 µM 35.3% | A549/ATCC NSCLC; 2.5 µM 31% | A549/ATCC NSCLC; 10 µM 22.8% | 786-0 renal; 2.5 µM 11.7% | 786-0 renal; 10 µM 12.3% | COLO 205 colon; 2.5 µM 50.5% | COLO 205 colon; 10 µM 44.1%

COc1ccc2sc3cccc(NCCN(C)C)c3c(=O)c2c1
24.9% (inactive) and -9.03% (active): HOP-92 NSCLC; 10 µM
48.4% (inactive) and -70.3% (active): HOP-62 NSCLC; 10 µM
active: NCI-H522 lung; 10 µM -20.9% | COLO 205 colon; 10 µM -17.3% and -81.8%
inactive: NCI-H23 lung; 10 µM 60.9% and 19.2% | NCI-H226 lung; 10 µM 59.2% and 13.7% | NCI-H322M lung; 10 µM 41.2% and 12.5%
25% (inactive) and -23.4% (active): A549/ATCC NSCLC; 10 µM
21.5% (inactive) and -76.7% (active): NCI-H460 lung; 10 µM
60% (inactive) and 1.78% (active): 786-0 renal; 10 µM
